Here are results for five compounds from PubChem BioAssay (NCI).

This is part of a sample that, as a whole, favours compounds with a hit. Of some 83,000 tested, about 20% had one in any assay.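 Plates (96-well) were seeded with cells, treated with compound at one concentration, and incubated for 48 hours before percent growth was determined.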 A number with no mark means an inactive call. Activity calls are given as the source filed them. How the source made its calls: active means growth percent below 10; inactive means the rest.

In the experiment the test system is MDA-MB-468 breast. Briefly: NCI-60 one-dose screen, 48 h (100 = growth as untreated, 0 = no growth, -100 = all killed). The note with it: 10 µM unless noted.
As to `CCOc1cc(/C=N\Nc2nnc(C)n2N)c(C)cc1N(CCCl)CCCl`, the growth is -21.1% (active).
For `O=C(CBr)Nc1ccccc1` the value was 108%; for `CC(C)(C)[Si](C)(C)OC1[C@@H](O[Si](C)(C)C(C)(C)C)[C@@H](CNC(=O)NC(=O)CF)O[C@H]1n1cnc2c(NC(=O)Nc3ccccc3)ncnc21` (stereo not given in full), 90.5%.
For `CO[C@@H]([CH2][Hg][S]C#N)[C@@H]([CH2][Hg][S]C#N)OC`, the growth was 98.3%.
As for `O=CN1N=C(c2ccccc2)CC1c1sc(N(CCCl)CCCl)nc1Cl` (stereo not given), the figure is 94%.
